In the supplement of paper PMC7411054:

Columns and labels:
Experiment in all cases: phenotypically active (imaging signature differs from DMSO and reproducible) at any of 0.3-9 uM (binary (1 = active, 0 = inactive)); higher = active
Details in all cases: treatment time: 24 h
A549-ACTB-RAB5A = test system: A549-ACTB-RAB5A
Summary of the method: (§1)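 After 24 h at 0.3, 1, 3 or 9 µM, with four wells per treatment, fifteen gene-edited A549, HepG2 and WPMY1 reporter lines carrying BFP, GFP and RFP/FusionRed were imaged live. Each well's live-cell features were expressed relative to solvent control wells. Deviation required ≥3 of 4 wells past the 95th percentile of control Euclidean distances, and reproducibility a median replicate Pearson correlation over the 95th percentile of non-replicates. Phenotypic activity rested on both.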

A549-CANX-COX4 = test system: A549-CANX-COX4
Summary of the method: as §1

A549-GM130-SQSTM1 = test system: A549-GM130-SQSTM1
Summary of the method: as §1

A549-TP53BP1-CLTA = test system: A549-TP53BP1-CLTA
Summary of the method: as §1

A549-TUBA1B-RELA = test system: A549-TUBA1B-RELA
Summary of the method: as §1

HepG2-ACTB-RAB5A = test system: HepG2-ACTB-RAB5A
Summary of the method: as §1

HepG2-CANX-COX4 = test system: HepG2-CANX-COX4
Summary of the method: as §1

HepG2-GM130-SQSTM1 = test system: HepG2-GM130-SQSTM1
Summary of the method: as §1

HepG2-TP53BP1-CLTA = test system: HepG2-TP53BP1-CLTA
Summary of the method: as §1

HepG2-TUBA1B-RELA = test system: HepG2-TUBA1B-RELA
Summary of the method: as §1

WPMY1-ACTB-RAB5A = test system: WPMY1-ACTB-RAB5A
Summary of the method: as §1

WPMY1-CANX-COX4 = test system: WPMY1-CANX-COX4
Summary of the method: as §1

WPMY1-GM130-SQSTM1 = test system: WPMY1-GM130-SQSTM1
Summary of the method: as §1

WPMY1-TP53BP1-CLTA = test system: WPMY1-TP53BP1-CLTA
Summary of the method: as §1

WPMY1-TUBA1B-RELA = test system: WPMY1-TUBA1B-RELA
Summary of the method: as §1

Measured: phenotypically active

C[C@]1(OC(=O)/C=C/c2ccccc2)C[C@@H](O)[C@]2(O)C=CO[C@@H](O[C@@H]3O[C@H](CO)[C@@H](O)[C@H](O)[C@H]3O)[C@@H]21 [Harpagoside]
inactive: A549-ACTB-RAB5A 0 | A549-CANX-COX4 0 | A549-GM130-SQSTM1 0 | A549-TP53BP1-CLTA 0 | A549-TUBA1B-RELA 0 | HepG2-ACTB-RAB5A 0 | HepG2-CANX-COX4 0 | HepG2-GM130-SQSTM1 0 | HepG2-TP53BP1-CLTA 0 | HepG2-TUBA1B-RELA 0 | WPMY1-ACTB-RAB5A 0 | WPMY1-CANX-COX4 0 | WPMY1-GM130-SQSTM1 0 | WPMY1-TP53BP1-CLTA 0 | WPMY1-TUBA1B-RELA 0

C=C1C[C@]23C[C@@]1(O)CC[C@H]2[C@@]12C=C[C@H](O)[C@](C)(C(=O)O1)[C@H]2[C@@H]3C(=O)O [Gibberellic acid]
inactive: A549-ACTB-RAB5A 0 | A549-CANX-COX4 0 | A549-GM130-SQSTM1 0 | A549-TP53BP1-CLTA 0 | A549-TUBA1B-RELA 0 | HepG2-ACTB-RAB5A 0 | HepG2-CANX-COX4 0 | HepG2-GM130-SQSTM1 0 | HepG2-TP53BP1-CLTA 0 | HepG2-TUBA1B-RELA 0 | WPMY1-ACTB-RAB5A 0 | WPMY1-CANX-COX4 0 | WPMY1-GM130-SQSTM1 0 | WPMY1-TP53BP1-CLTA 0 | WPMY1-TUBA1B-RELA 0

COc1c2c(cc3oc(CO)cc(=O)c13)O[C@@H](C(C)(C)O)C2 [Cimifugin]
inactive: A549-ACTB-RAB5A 0 | A549-CANX-COX4 0 | A549-GM130-SQSTM1 0 | A549-TP53BP1-CLTA 0 | A549-TUBA1B-RELA 0 | HepG2-ACTB-RAB5A 0 | HepG2-CANX-COX4 0 | HepG2-GM130-SQSTM1 0 | HepG2-TP53BP1-CLTA 0 | HepG2-TUBA1B-RELA 0 | WPMY1-ACTB-RAB5A 0 | WPMY1-CANX-COX4 0 | WPMY1-GM130-SQSTM1 0 | WPMY1-TP53BP1-CLTA 0 | WPMY1-TUBA1B-RELA 0

O=C(O)c1ccc(O)c2ncccc12
inactive: A549-ACTB-RAB5A 0 | A549-CANX-COX4 0 | A549-GM130-SQSTM1 0 | A549-TP53BP1-CLTA 0 | A549-TUBA1B-RELA 0 | HepG2-ACTB-RAB5A 0 | HepG2-CANX-COX4 0 | HepG2-GM130-SQSTM1 0 | HepG2-TP53BP1-CLTA 0 | HepG2-TUBA1B-RELA 0 | WPMY1-ACTB-RAB5A 0 | WPMY1-CANX-COX4 0 | WPMY1-GM130-SQSTM1 0 | WPMY1-TP53BP1-CLTA 0 | WPMY1-TUBA1B-RELA 0

CN1C(=O)CC(C)(c2ccccc2)C1=O (stereo not given) [methsuximide]
inactive: A549-ACTB-RAB5A 0 | A549-CANX-COX4 0 | A549-GM130-SQSTM1 0 | A549-TP53BP1-CLTA 0 | A549-TUBA1B-RELA 0 | HepG2-ACTB-RAB5A 0 | HepG2-CANX-COX4 0 | HepG2-GM130-SQSTM1 0 | HepG2-TP53BP1-CLTA 0 | HepG2-TUBA1B-RELA 0 | WPMY1-ACTB-RAB5A 0 | WPMY1-CANX-COX4 0 | WPMY1-GM130-SQSTM1 0 | WPMY1-TP53BP1-CLTA 0 | WPMY1-TUBA1B-RELA 0

OCC(CO)N[C@H]1C[C@](O)(CO)[C@@H](O)[C@H](O)[C@H]1O [Voglibose]
inactive: A549-ACTB-RAB5A 0 | A549-CANX-COX4 0 | A549-GM130-SQSTM1 0 | A549-TP53BP1-CLTA 0 | A549-TUBA1B-RELA 0 | HepG2-ACTB-RAB5A 0 | HepG2-CANX-COX4 0 | HepG2-GM130-SQSTM1 0 | HepG2-TP53BP1-CLTA 0 | HepG2-TUBA1B-RELA 0 | WPMY1-ACTB-RAB5A 0 | WPMY1-CANX-COX4 0 | WPMY1-GM130-SQSTM1 0 | WPMY1-TP53BP1-CLTA 0 | WPMY1-TUBA1B-RELA 0
